Screening data deposited in PubChem BioAssay by National Center for Advancing Translational Sciences (NCATS).
Shiga toxin inh: inhibitors of Shiga toxin in Vero cells; Vero cells, Shiga toxin protein synthesis inhibition reporter; inhibition, % at 38.7 µM; actives 9.2% (n = 290,000); in the data active = inhibition mostly above about 28%, no sharp cut-off; inactive = mostly below about 43%; note: 0% is about no effect
NS1 inh: influenza NS1 inhibition; Potency, µM (doses to about 46.1 µM), without a hit: top-dose activity, positive = more growth; actives 0.4% (n = 270,000); calls by dose curve; note: potency is the fitted concentration of half-maximal effect; actives are rising curves; nearly all actives have a fitted effect of over 50% in size
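Growth recovery, yeast-based: influenza A NS1 expressed in S. cerevisiae causes slow growth, and suppressors are detected by OD600. The parent strain without NS1 is used as positive control.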
AmpC no deterg: blocks E. coli AmpC beta-lactamase in detergent-free assay. AID 485341. actives 0.52% (n = 330,000). AmpC nitrocefin hydrolysis, absorbance 480 nm, 0.0001% Triton. Potency, µM (top dose mostly 57.1 µM), inactives show top-dose activity change, negative = inhibition, actives largely listed as inhibitors. P00811;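 note: potency is the fitted concentration of half-maximal effect; plate controls were no compound for no effect and no enzyme for full effect; nearly all actives have a fitted effect of over 20% in size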
Target sequence (P00811 whole entry, looked up): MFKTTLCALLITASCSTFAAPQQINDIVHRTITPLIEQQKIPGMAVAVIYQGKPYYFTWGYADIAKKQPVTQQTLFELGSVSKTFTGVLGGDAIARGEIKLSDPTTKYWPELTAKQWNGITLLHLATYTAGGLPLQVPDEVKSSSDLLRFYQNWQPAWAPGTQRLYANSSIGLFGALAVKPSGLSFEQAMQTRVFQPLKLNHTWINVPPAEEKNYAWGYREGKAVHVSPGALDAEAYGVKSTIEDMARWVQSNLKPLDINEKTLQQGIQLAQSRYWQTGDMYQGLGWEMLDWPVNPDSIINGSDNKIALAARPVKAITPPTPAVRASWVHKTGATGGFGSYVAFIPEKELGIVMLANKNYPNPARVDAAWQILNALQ
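AmpC (5.3 nM in the dispensed reagent) in 20 mM phosphate pH 7.0 with 0.01% (detergent screen) or 0.0001% Triton X-100 was preincubated with compounds for 15 min at room temperature. Nitrocefin was then added from an 800 uM solution, and hydrolysis was followed at 480 nm.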
CHX counter: counter-screen hit for Shiga toxin inhibitors, cycloheximide; max response, %; actives 12% (n = 300,000); AID 2314; cell reporter, cycloheximide protein synthesis inhibition counterscreen; in the data active = max response mostly above about 13%, no sharp cut-off; inactive = mostly below about 14%; note: read at 38.3 µM for the half of the compounds with a filed dose; 0% is about no effect
AmpC detergent: blocks E. coli AmpC beta-lactamase in detergent assay; P00811; AmpC hydrolysis of nitrocefin, absorbance 480 nm, 0.01% Triton; Potency, µM (titrated, usually from 114 µM), without a hit: at the highest dose activity change, negative = inhibition, usual class: inhibitors; actives 0.041% (n = 370,000); AID 485294;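 note: potency is the fitted concentration of half-maximal effect; 0% = no-compound wells and -100% = no-enzyme wells; nearly all actives have a fitted effect of over 25% in size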
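AmpC (5.3 nM in the dispensed reagent) in 20 mM phosphate pH 7.0 with 0.01% (detergent screen) or 0.0001% Triton X-100 was preincubated with compounds for 15 min at room temperature. Nitrocefin was then added from an 800 uM solution, and hydrolysis was followed at 480 nm.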
Active calls of the source: *; ? = inconclusive; . = not tested or not shown; [ ] = remark or other dose. The full list was thinned out, with hits kept by preference. Unless noted, calls come from the whole dose curve; as a rule, active = well fitted curve in the direction sought with a large enough effect; inconclusive = small, poorly fitted or top-dose-only effect, or another doubt; inactive = no such curve, though single readings can be large; an effect the other way counts as inactive or inconclusive.

SMILES	Shiga toxin inh	NS1 inh	AmpC no deterg	CHX counter	AmpC detergent
CN(C)S(=O)(=O)c1cccc(NC(=S)NC(=O)C2CCCCC2)c1	67*	24%	-51%	41*	-8%
Cc1cc(=O)oc2cc(OC(=O)c3ccco3)ccc12	-2	-42%	-17%	4	-2%
COc1ccc(CN2C(=O)N(c3ccc(F)cc3)C(=O)C2CC(=O)Nc2cc(OC)cc(OC)c2)cc1 (configuration not stated)	.	.	.	.	-3%
Cc1ccc(C(C)C)c(OCCSc2nc3ccccc3n2CC(O)CO)c1 (configuration not stated)	.	.	.	.	0%
CCOc1ccc(NC(=O)COc2ccc3c(c2)OCO3)cc1	14	-11%	-18%	16	-8%
Cc1cc(C(=O)COC(=O)c2ccc(Br)o2)c(C)n1C	58*	.	-12%	40*	-4%
CC(C)c1ccc(NC(=O)c2cc(Br)ccc2Br)cc1	60*	-3%	-42%	43*	-3%
Cc1ccc(-c2cc(C(=O)NCc3cccnc3)no2)cc1	50*	-6%	-9%	53*	4%
CCN(CC)S(=O)(=O)c1cc(Cl)ccc1OC	40	-3%	1%[2.29 µM]	-2	-2%
c1ccc(CN2CCN(c3ncccn3)CC2)cc1	-4	-7%	-10%	2	-6%
COc1ccc(CCCc2nc3ccccc3[nH]2)cc1	70	-33%	-19%	22*	6%
CC1CCC(NC(=O)c2cc3c(=O)n(C)c4ccccc4c3n2C)CC1 (configuration not stated)	17	-10%	-11%	18*	?
COc1ccc(Oc2nc(-c3ccccn3)nc3ccccc23)cc1	56*	-44%	70%	48*	-7%
O=S(=O)(NCc1ccc(F)cc1)c1ccc(N2CCCCS2(=O)=O)cc1	.	.	.	.	-11%
COCCNC(=O)c1noc2c1CCc1cc(OC)ccc1-2	66	-9%	-5%	35*	?
CCCCC12CN3CCN(CC(C3)/C1=N\NC(=O)c1ccccc1N)C2	83*	18%	-8%	46*	?
CCc1ccccc1NC(=O)Cn1nc(CC)n2c(cc3sccc32)c1=O	.	.	.	.	22%
Fc1ccccc1Nc1nc2c(s1)CCc1ccccc1-2	85*	-5%	-48%	73*	7%
COc1ccccc1NC(=O)c1cc[n+](C)cc1	-7	6%	-20%	-2	?
CC(C)[C@H](NC(=O)c1ccco1)C(=O)OCC(=O)c1ccc2c(c1)NC(=O)CO2	-1	9%	-32%	1	-3%
CC(C)c1nc(N2CCOCC2)c(C#N)c2c1CCC2	-6	-13%	2%	1	-4%
COc1cccc(NC2=C(Cl)C(=O)OC2OC(=O)c2ccco2)c1 (configuration not stated)	-5	.	-38%	-6	-1%
CCCn1c(NC(=O)c2ccc(Cl)c(S(=O)(=O)N3CCCC3)c2)nc2ccccc21	-2	14%	-8%	-2	?
Cc1ccc(C)c(NC(=S)c2ccc3ccccc3n2)c1	75*	22%	-12%	44*	-1%
Cc1ccc2nc(NCCN)c3ncc(C)n3c2c1	-9	.	.	-6	.
SMILES	Shiga toxin inh	NS1 inh	AmpC no deterg	CHX counter	AmpC detergent
Cc1cccc(-n2cc(CN3CCN(Cc4nccn4C)CC3)c(-c3cccc(F)c3)n2)c1	53*	-2%	194%	29*	-5%
CC(C)COc1ccc(C(=O)OCCN2CCOCC2)cc1	36*	-3%	117%	25*	2%
COC(=O)c1cc(NC(=O)Cn2ncc3c2-c2ccccc2OC3)cc(C(=O)OC)c1	.	.	.	.	0%
O=C(c1cc2ccccn2n1)N1CCN(Cc2ccccc2)CC1	63	-9%	2%	59*	?
CC1CN=C(NCc2ccccc2Cl)S1 (configuration not stated)	42*	14%	1%	25*	5%
O=C(CSc1nnc(NC(=O)c2ccccc2F)s1)Nc1ccccc1F	70*	3%	-30%	35*	-12%
CC(C)CN(CC(C)C)C(=O)C1CCCN(S(=O)(=O)c2ccc3c(c2)oc(=O)n3C)C1 (configuration not stated)	.	.	.	.	7%
Cc1nc2ccc(S(=O)(=O)Nc3ccc(-c4nc5cccnc5s4)cc3)cc2s1	49*	-12%	38%	37*	?
C/C(=N\NC(=O)c1cccc(N/N=C(\C)c2ccncc2)c1)c1ccncc1	5	.	-47%	15	2%
O=C(NNC1=C(C(=O)C(F)(F)F)CCC1)c1cccnc1	50	-1%	-21%	38*	0%
Cc1cc(C(=O)COC(=O)c2ccc(F)cc2)c(C)n1C	.	.	-15%	.	.
CCN1CCN(C(=O)c2cc3c(=O)n(C)c4ccccc4c3n2C)CC1	14	-10%	11µM*	-4	?
CCCCC(=O)Nc1cc2nn(-c3ccc(OC)cc3)nc2cc1C	-5	-8%	-13%	10	?
O=C(Nc1nnc(-c2ccccc2)o1)c1ccc(Cl)cc1	-4	-135%	.	9	-1%
CCOc1ccc2nc(NC(=O)c3cccn(Cc4ccc(Cl)cc4)c3=O)sc2c1	.	.	.	.	-2%
COc1cc(C(=O)COC(=O)c2ccco2)cc(OC)c1OC	.	.	2%	.	.
O=C(COC(=O)c1ccco1)c1ccc(Cl)cc1	104*	-6%	-15%	29*	-2%
Cc1cc(OCCN2CCOCC2)ccc1C(C)C	60*	8%	-7%	48*	-2%
COc1ccc(C(=O)Oc2ccc(C(c3c(C)[nH][nH]c3=O)c3c(C)[nH][nH]c3=O)cc2)cc1	.	.	.	.	2%
COc1ccccc1N1CCN(C(=O)c2coc(=O)c(Br)c2)CC1	81*	3%	-9%	40*	4%
COC(=O)c1sccc1NC(=O)Nc1ccc(C(C)=O)cc1	53*	9%	-29%	45*	3%
O=C(NCCC1=CCCCC1)c1coc(=O)c(Br)c1	1	-7%	-15%	16	-1%
CC(=O)c1ccc(N2CCN(S(=O)(=O)c3ccc(-c4coc(C)n4)cc3)CC2)cc1	.	.	.	.	3%
CCCn1c(SCC(O)c2ccccc2)nc2ccccc21 (configuration not stated)	.	.	.	.	11%
CCC(C)c1ccccc1N1CC(C(=O)N(C)CC(=O)Nc2cccc(F)c2)CC1=O (configuration not stated)	.	.	191%	.	-1%
SMILES	Shiga toxin inh	NS1 inh	AmpC no deterg	CHX counter	AmpC detergent
COc1ccc2c(c1)CCc1c(C(=O)NCCN3CCOCC3)noc1-2	-14	-10%	18%	-2	4%
O=C(Nc1ncc2c(n1)-c1ccccc1CC2)c1ccccc1	63*	-35%	-13%	20*	-3%
COc1ccc(C(=O)Nc2nc3c(s2)CCc2cc(OC)ccc2-3)cc1	.	.	.	.	13%
O=C(NNC(=O)c1cc2ccccc2oc1=O)c1ccccc1[N+](=O)[O-]	1	4%	2%	0	6%
COC(=O)c1cc(NC(=O)c2c(Cl)cnn2C)cc(C(=O)OC)c1	10	5%	0%	-4	0%
CCOc1ccc(OCCOCCN2CCOCC2)cc1	-5	-8%	34%	-5	?
O=C(Nc1ncc2c(n1)-c1ccccc1CC2)c1ccc(F)cc1	-7	-12%	-26%	-3	-16%
C/C(=N\NC(=S)Nc1ccc(C)cc1)c1cccc(N)c1	54*	6%	-19%	17	3%
